# Compound activity (PubChem BioAssay)
# Abeta yeast res – qHTS for compounds that reverse cellular toxicity of Amyloid beta (A-beta) peptide in yeast: Primary Screen; yeast expressing A-beta42, growth rescue, OD600, 48 h; response scale: 0% DMSO, 100% iron-clioquinol control; Potency, µM (series often up to 46.1 µM), actives largely listed as activators; 0.063% of 410,000 active; further: nearly all actives have a fitted effect of over 55% in size
#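 Yeast A-beta toxicity model in growth medium with pinned compounds, 48 h at 30 C; growth read as absorbance at 600 nm. Normalized to FeCl3/clioquinol equimolar mix (positive) and DMSO (negative).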
# GRP78 ERSR act – qHTS for Inducers of the Endoplasmic Reticulum Stress Response (ERSR) in Human Glioma: qHTS. AID 602332, 2012. Potency, µM, without a hit: at the top dose activation, hits mostly activators. U87-MG GRP78 promoter luciferase reporter, 16 h. 0.02% of 420,000 active; further: series mostly up to about 76 µM; % of control where 0% means no effect; nearly all actives have a fitted effect of over 35% in size
#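 ERSR induction read as luciferase luminescence (Bright-Glo, 10 min at room temperature) in stably transfected human U87-MG glioma cells exposed to compounds for 16 h, using GRP78 as sensor.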
# FUS yeast rescue – qHTS for Suppressors of FUS Proteinopathy: Primary screen using FUS-linked yeast assay. S. cerevisiae FUS-expressing, growth rescue, OD600, 24 h. Potency, µM (top dose mostly 76.6 µM), hits mostly activators. 0.24% of 390,000 active;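 further: plate controls were DMSO vehicle for no effect and reference control for full effect; nearly all actives have a fitted effect of over 55% in size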
#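 S. cerevisiae expressing FUS from galactose induction served as the toxicity model. Growth after 24hr at 30C, read as absorbance at 600 nm, indicates suppression of toxicity; compounds dosed at several concentrations.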
# MBNL1 CUG block – qHTS Assay for Inhibitors of MBNL1-poly(CUG) RNA binding | Muscleblind-like protein 1 (Homo sapiens), Q9NR56 | TR-FRET MBNL1-His/biotin-(CUG)12 binding, 665/545 ratio | Potency, µM (top dose mostly 57.5 µM), inactives show top-dose activity change, negative = inhibition, most hits filed as inhibitors | 0.036% of 280,000 active | AID 2675, 2010; active means well fitted inhibition curve with a large enough effect in the signal ratio, with a control signal flat, not every such curve was filed as active; inconclusive means small, poorly fitted or top-dose-only effect, or effect the other way, or a change in a side signal; inactive means no such curve, though single readings can be large or run the other way; the % refers to the signal ratio; further: on the % scale 0 is the no-effect control and ±100 the full control effect
# Target sequence (Q9NR56 whole entry, looked up): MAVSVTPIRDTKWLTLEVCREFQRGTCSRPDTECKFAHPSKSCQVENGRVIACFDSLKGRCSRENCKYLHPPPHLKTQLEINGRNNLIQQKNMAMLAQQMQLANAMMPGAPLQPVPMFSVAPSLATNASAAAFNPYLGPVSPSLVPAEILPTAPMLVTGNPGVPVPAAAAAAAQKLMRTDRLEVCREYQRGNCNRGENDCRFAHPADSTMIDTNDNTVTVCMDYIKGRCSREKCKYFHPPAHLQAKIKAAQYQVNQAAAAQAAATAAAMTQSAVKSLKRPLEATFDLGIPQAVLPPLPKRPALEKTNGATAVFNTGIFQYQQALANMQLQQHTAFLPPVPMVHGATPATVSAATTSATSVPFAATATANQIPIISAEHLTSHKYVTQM
#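 TR-FRET between His-tagged MBNL1 and biotin-(CUG)12 RNA, detected with Tb anti-His antibody (0.055 ng/ul) and streptavidin-XL665 (5 nM), 60 min at room temperature. Compounds titrated 92 nM to 58 uM; 665/545 nm ratio normalized to buffer and complex controls.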
# aSyn yeast inh – qHTS of alpha-syn Inhibitors; Yeast expressing alpha-synuclein, growth rescue, BacTiter-Glo, 24 h; Potency, µM (series often up to 46.1 µM), without a hit: at the highest dose growth rescue (activation), actives largely listed as activators; 0.14% of 370,000 active; AID 652106, 2013; further: % of control where 0% means no effect; nearly all actives have a fitted effect of over 65% in size
#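 Galactose-induced alpha-syn yeast (OD600=0.02, raffinose-pregrown) + pinned cpd, 24 hr, 30 deg C; growth by BacTiter-Glo luminescence. Growth restoration scores as activation.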
# TDP43 rescue – qHTS of TDP-43 Inhibitors; 1.8% of 410,000 active; TDP-43 expressing yeast growth rescue, BacTiter-Glo, 24 h; Potency, µM (series often up to 46.1 µM), for inactives: top-dose growth rescue (activation), hits mostly activators; further: % of control where 0% means no effect; nearly all actives have a fitted effect of over 50% in size
#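 Growth rescue of TDP-43-toxic yeast measured as ATP luminescence (BacTiter-Glo). Cells grown to mid-log in raffinose, induced in galactose at OD600=0.02, exposed to compound 24 hr at 30 deg C.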
# Numbers without * were called inactive; i = inactive; ? = inconclusive; nt = no result shown; [ ] = dose if it differs, or a comment. Compounds with a hit are over-represented: about 2% of the library has one in this group of screens. Unless noted, the call rests on the fitted dose curve; in most records, active means well fitted curve in the direction sought with a large enough effect; inconclusive means small, poorly fitted or top-dose-only effect, or another doubt; inactive means no such curve, though single readings can be large; an effect the other way counts as inactive or inconclusive. Potency means the concentration at half of the fitted maximal effect.
SMILES,Abeta yeast res,GRP78 ERSR act,FUS yeast rescue,MBNL1 CUG block,aSyn yeast inh,TDP43 rescue
CCCNC(=O)c1cc2c(c(-c3cccc(-c4ccccc4F)c3)n1)[C@H](CCO)N(C(=O)CC1CC1)C2,i,nt,?,nt,7%,?
COc1ccc(N/N=C(/Oc2ccc([N+](=O)[O-])cc2)C(C)=O)cc1,i,-4%,i,?,6%,?
O=C(O)c1ccccc1C(=O)N1N=C2/C(=C/c3cccc([N+](=O)[O-])c3)CCCC2C1c1cccc([N+](=O)[O-])c1 (configuration not stated),i,0%,25µM*,12%,1%,-13%
COc1ccc(C(=O)Oc2ccc(/C=N/O)cc2)cc1,i,1%,i,-1%,nt,10µM*
COc1cc(CN2CCC3(CCC(CNC(=O)c4ccco4)O3)CC2)cc(OC)c1 (configuration not stated),nt,-8%,nt,nt,nt,nt
CCc1ccccc1N1CC(c2nc3ccccc3n2CCC2CCCCC2)CC1=O (configuration not stated),i,-10%,?,nt,nt,-90%
CCOC(=O)c1c(/N=C/C2=C(O)CCCC2=O)sc(C)c1C,i,-7%,i,-8%,1%,-11%
Cc1ccc(-c2nc3ccc(Cl)cn3c2Cc2cccc(Cl)c2)cc1,i,4%,?,nt,29%,20µM*
CC(=O)n1cc([C@H]2C=C(C(=O)NCc3ccccc3)O[C@@H](OCc3ccc(CO)cc3)C2)c2ccccc21,i,-3%,25µM*,-6%,-9%,1%
Cc1ccc(O)c(N=Nc2ccccc2)n1,i,-11%,i,?,-74%,11µM*
CCn1c(/C=C/c2ccc(F)cc2)nc2ccccc2c1=O,i,3%,i,10%,-13%,22µM*
COc1ccc(C(C)=O)cc1COC(=O)C1CCN(C(=O)c2ccc(Cl)cc2)CC1,i,-2%,?,nt,1%[1.84 µM],20µM*
COc1cccc(CNS(=O)(=O)c2cc(Br)ccc2Br)c1,i,-2%,i,nt,?,18µM*
CN(CCCOC(=O)c1occ2ccccc12)C1CN(Cc2cn(Cc3ccccc3Cl)nn2)S(=O)(=O)C1 (configuration not stated),nt,nt,i,nt,nt,nt
O=C(CCl)N1N=C(c2cccs2)CC1c1ccco1 (configuration not stated),i,-14%,i,18%,9%,22µM*
CCOC(=O)[C@@]12CN(C(=O)OC(C)(C)C)CC=C1N(Cc1ccc(OC)cc1)C(=O)[C@H]2CC(=O)NCCCOC,nt,nt,i,nt,nt,nt
CCCCc1ccc(CC(=O)NO)cc1,nt,-1%,nt,nt,16µM*,nt
CCOc1ccccc1CNC(=O)c1cc2n(n1)CCCN(Cc1ccc(C)cc1)C2=O,?,-3%,?,nt,nt,35µM*
Cc1cccc(NS(=O)(=O)c2cc(C(=O)N3CCc4ccccc4C3)ccc2Cl)c1C,i,-1%,?,-22%,10µM*,-14%
O=C(O)/C=C/c1cnn(-c2ccccc2)c1,i,-16%,i,-4%,0%,35µM*
FC(F)(F)c1cnc(Nc2ccc(N3CCOCC3)cc2)c(Cl)c1,i,-2%,i,-6%,3%,13µM*
Cc1cc(NS(=O)(=O)c2ccc(Br)s2)no1,i,-5%,i,nt,-1%,10%
O=C(Nc1cc(Cl)cc(Cl)c1)c1ccc(F)c(S(=O)(=O)N2CCN(c3ccccc3F)CC2)c1,i,-2%,i,nt,nt,6%
Cc1ccc(CCNC(=O)CSCc2nc(-c3ccc(C)cc3)oc2C)cc1,i,-4%,i,nt,nt,25µM*
